Results reported in PubChem BioAssay AID1053125 (Broad Institute, 2014).
Results with a measured potency or affinity are listed apart. Active and inactive are the calls of the source.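 The calls were made as follows: active = viability loss whose fitted half-maximal concentration is at most twice the top valid tested dose; inconclusive = flat curve with 30 to 70% loss, or poor fit; inactive = the rest.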

assay: HepG2 cell cytotoxicity, dose response, cytotoxicity control, ATP luminescence, cherry-pick, set 6 (AID 1053125); conditions: HepG2 viability, ATP luminescence (CellTiter-Glo), 72 h; series mostly up to 26 µM; activity change, negative = cytotoxicity: at the top concentration;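 also: negative values mean loss of viability signal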

Structure (SMILES) | activity change, negative = cytotoxicity
N#CC1=C(N)Oc2cc(O)ccc2C1c1ccc2c(c1)OCO2 (stereo not drawn) | -4.19% (inactive)
CC12CC(c3ccccc3O1)C(C(=O)OCc1ccccc1)C(=O)N2 (stereo not drawn) | -4.78% (inactive)
CC(C)OP(=O)(O)NC(=O)c1ccccc1 | -5.2% (inactive)
